Inconclusive results are not listed. Activity calls are given as the source filed them. Unless noted, calls follow the shape of the dose curve; as a rule, active = well fitted curve in the direction sought with a large enough effect; inconclusive = small, poorly fitted or top-dose-only effect, or another doubt; inactive = no such curve, though single readings can be large; an effect the other way counts as inactive or inconclusive.
Columns and labels:
[1] = biological target: Glucocorticoid receptor (Homo sapiens) (UniProt P04150); test: qHTS assay for small molecule antagonists of glucocorticoid receptor signaling (AID 588533; active = well fitted inhibition curve with a large enough effect in the signal ratio, with a control signal flat, not every such curve was filed as active; the % refers to the signal ratio;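 also: cells stimulated with 2 nM dexamethasone as agonist; % is scaled to controls: 0 for no effect and ±100 for the full control effect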); conditions: HeLa MMTV-bla, GRE beta-lactamase ratio, antagonist mode, 18 h; series mostly up to 76.8 µM
Summary of the method: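 Antagonist-mode qHTS: compound titrations added to GRE-bla HeLa cells, then dexamethasone 2 nM final; 18 h, 37 C. CCF4 FRET fluorescence normalized to dexamethasone and DMSO; IC50 from Hill fit.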

[2] = biological target: Vitamin D3 receptor (Homo sapiens) (UniProt P11473); test: qHTS assay for small molecule agonists of vitamin D receptor signaling (AID 588543; calls by dose curve;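 also: 0% = DMSO basal and 100% = reference agonist control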); conditions: HEK293T VDR-UAS-bla, beta-lactamase ratio, 16 h; series mostly up to 76.8 µM
Summary of the method: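 Reporter cells (HEK293T, VDR-UAS-bla) were seeded in medium with 2% charcoal-stripped serum and incubated 5 h, then compounds in concentration series were added for 16 h at 37 °C. Stimulation was scaled between DMSO basal and 50 nM 1α,25-dihydroxyvitamin D3.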

[3] = biological target: Thyroid hormone receptor beta (Homo sapiens) (UniProt P10828); test: qHTS assay for small molecule agonists of thyroid hormone receptor beta signaling (AID 588545; calls by dose curve); conditions: TR-UAS-bla GripTite HEK 293, beta-lactamase ratio, agonist mode, 18 h; series mostly up to 76.7 µM
Summary of the method: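 Agonist-mode beta-lactamase reporter assay, HEK 293 cells, 2% charcoal/dextran FBS; cells plated 4 hrs, compound 18 hrs at 37 C, CCF4 2 hrs RT. Normalized to 10 nM T3 (100%) and DMSO (0%); Hill fit gives EC50, efficacy.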

[4] = qHTS assay for small molecule activators of the p53 signaling pathway (AID 651743; active = well fitted activation curve with a large enough effect in the signal ratio, not every such curve was filed as active; the % refers to the signal ratio; also: % of control where 0% means no effect); conditions: HCT-116 p53RE-bla, beta-lactamase FRET ratio, 16 h; activation: stronger effect = higher value
Summary of the method: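 Cell-based beta-lactamase reporter (p53 response elements, HCT-116 background). After a 5-hour preincubation, cells received compound for 16 hours at 37 C; substrate development ran 2 hours at room temperature.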

[5] = qHTS assay for small molecule activators of the nuclear factor-kappa B (NF-kB) signaling pathway (AID 651749; active = well fitted activation curve with a large enough effect in the signal ratio; the % refers to the signal ratio; also: % of control where 0% means no effect); conditions: NF-kB-bla ME-180 cells, beta-lactamase FRET ratio, 16 h; activation: stronger effect = higher value
Summary of the method: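 Screening used 2,000 ME-180 reporter cells per well exposed to pinned compound (23 nL) or DMSO; after 16 hr at 37C, beta-lactamase expression under NF-kB control was assessed through FRET.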

[6] = qHTS assay for environmental chemicals that activate the Aryl hydrocarbon Receptor (AhR) signaling pathway (AID 651777); conditions: 1A2-DRE human hepatoma cells, luciferase, 24 h; activation: stronger effect = higher value; also: % of control where 0% means no effect; nearly all actives have a fitted effect of over 15% in size
Summary of the method: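 AhR activation is scored as a rise in luciferase from a stable DRE–CYP1A2 promoter construct in human hepatoma cells. Treatment lasts 24 hr at 37 C; detection uses One-Glo after 30 min at room temperature.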

[7] = biological target: Peroxisome proliferator-activated receptor alpha (Homo sapiens) (UniProt Q07869); test: qHTS assay for small molecule agonists of the peroxisome proliferator-activated receptor alpha (PPARalpha) signaling pathway (AID 651778); conditions: PathHunter PPARalpha complementation, chemiluminescence, 6 h; max response: stronger effect = higher value; also: potency is read from the fitted curve at half-maximal effect; as to max response: % of control where 0% means no effect
Summary of the method: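 Cells plated at 2,000/well and held overnight at 37 C, 5% CO2, then compound added by pin tool for 6 hr; after PathHunter detection reagent and 60 min at room temperature, chemiluminescence from enzyme complementation was read.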

[8] = qHTS assay for small molecule agonists of the antioxidant response element (ARE) signaling pathway measured by Nrf2-dependant transcriptional activity (AID 720636; active = well fitted curve in the direction sought with a large enough effect in the repeat runs; an effect the other way counts as inactive or inconclusive; also: potency is read from the fitted curve at half-maximal effect;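 as to activation: HepG2 cells with an ARE-driven luciferase reporter; % of control where 0% means no effect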); conditions: ARE-luc HepG2, Nrf2 luciferase reporter, 16 h; series mostly up to 92.4 µM
Summary of the method: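 First, ARE-luc HepG2 cells attached for 6 hr at 37 C in 1% dialyzed FBS medium. Next, compound or DMSO was added and incubated 16 hr. Finally, ONE-Glo reagent was added and luminescence measured after 30 min.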

[9] = qHTS assay for cell viability of HEK293 cells (AID 743288); conditions: ATP luminescence (CellTiter-Glo), 18 h; max response: stronger effect = lower value; also: % is scaled to controls: 0 for no effect and ±100 for the full control effect; nearly all actives have a fitted effect of over 50% in size
Summary of the method: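 HEK293 parental, 2,000 cells/well; ≥5 h pre-incubation 37 C; pintool compound addition; 18 h, 37 C; CellTiter-Glo 30 min RT; luminescence read.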

[10] = qHTS assay for cell viability of the p53RE-bla HCT-116 cell line (AID 743292); conditions: p53RE-bla HCT-116 viability, ATP luminescence, 16 h; series mostly up to 95 µM; also: % is scaled to controls: 0 for no effect and ±100 for the full control effect; nearly all actives have a fitted effect of over 55% in size
Summary of the method: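 Quantitative high-throughput format: compounds in DMSO were pinned onto p53RE-bla HCT-116 cells (4,000/well) and incubated 16 h at 37 C. Total intracellular ATP, read by CellTiter-Glo luminescence, reflects viable cell number.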

[11] = biological target: Nuclear receptor subfamily 1 group I member 2 (Rattus norvegicus) (UniProt Q9R1A7); test: qHTS assay for small molecule activators of the rat pregnane X receptor (rPXR) signaling pathway (AID 651751; call rule not given here; also: 0% is about no effect); conditions: rPXR reporter cells, luciferase (One-Glo), 24 h
[12] = qHTS assay for small molecule activators of the human pregnane X receptor (PXR) signaling pathway (AID 720659; call rule not given here; also: 0% is about no effect); conditions: DPX-2 HepG2 CYP3A4-luciferase, 24 h; series mostly up to 92.3 µM
[13] = qHTS assay for small molecule antagonists of peroxisome proliferator-activated receptor delta signaling (AID 588535; active = well fitted inhibition curve with a large enough effect in the signal ratio, with a control signal flat, not every such curve was filed as active; the % refers to the signal ratio;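 as to max response: cells co-treated with a PPAR-delta agonist as stimulator during compound exposure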); conditions: HEK293T PPARd-UAS-bla, beta-lactamase FRET ratio, 18 h; 460 nm channel
Summary of the method: (§1)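 Reporter: UAS-bla under PPAR-delta response element, HEK293T host. Medium: 2% charcoal/dextran FBS. Dosing: titration, 18 hrs, 37 C. Detection: CCF4, 2 hrs RT, 405 ex/460 and 530 em.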

[14] = biological target: Peroxisome proliferator-activated receptor delta (Homo sapiens) (UniProt Q03181); test: as above; conditions: HEK293T PPARd-UAS-bla, beta-lactamase FRET ratio, 18 h; series mostly up to 76.7 µM
Summary of the method: as §1

[15] = biological target: Vitamin D3 receptor (Homo sapiens) (UniProt P11473); test: qHTS assay for small molecule antagonists of vitamin D receptor signaling (AID 588541; calls by dose curve;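 also: receptor activated by calcitriol during compound treatment; % is scaled to controls: 0 for no effect and ±100 for the full control effect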); conditions: HEK293T VDR-UAS-bla, beta-lactamase ratio, antagonist mode; series mostly up to 76.7 µM
Summary of the method: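 VDR-UAS-bla HEK293T cells (2000/well, 2% charcoal-stripped FBS) were treated with titrated compounds plus 1-alpha,25-dihydroxyvitamin D3 (50 nM or 3 nM final) for 16 h at 37 C. CCF4 beta-lactamase fluorescence was read; Hill fits gave IC50.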

[16] = qHTS assay for small molecule agonists of retinoid X receptor alpha signaling (AID 588544; calls by dose curve; also: potency is read from the fitted curve at half-maximal effect;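 as to activation: 0% = DMSO basal wells and 100% = reference agonist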); conditions: HEK293T RXRa-UAS-bla, beta-lactamase reporter, 18 h; 530 nm emission
[17] = biological target: Retinoic acid receptor RXR-alpha (Homo sapiens) (UniProt P19793); test: as above; conditions: HEK293T RXRa-UAS-bla, beta-lactamase reporter, 18 h; series mostly up to 76.7 µM
[18] = qHTS assay for small molecule antagonists of retinoid X receptor alpha signaling (AID 588546; active = well fitted inhibition curve with a large enough effect in the signal ratio, with a control signal flat, not every such curve was filed as active; the % refers to the signal ratio;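 also: cells stimulated with 9-cis-retinoic acid as agonist; % is scaled to controls: 0 for no effect and ±100 for the full control effect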); conditions: HEK293T RXRa-UAS-bla, beta-lactamase ratio, antagonist mode; measured here: W530 green channel, cytotoxicity proxy
Summary of the method: (§2)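 Beta-lactamase reporter inhibition, read as CCF4 fluorescence ratio (ex 405, em 460/530 nm) after 2 h at RT. HEK293T UAS-bla cells, 2500/well, were stimulated with 9-cis-RA at 500 or 100 nM final alongside test compound for 18 h at 37 C.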

[19] = biological target: Retinoic acid receptor RXR-alpha (Homo sapiens) (UniProt P19793); test: as above; conditions: HEK293T RXRa-UAS-bla, beta-lactamase ratio, antagonist mode
Summary of the method: as §2

[20] = qHTS assay for small molecule agonists of the antioxidant response element (ARE) signaling pathway measured by Nrf2-dependant transcriptional activity - cell viability counter screen (AID 720653; active = well fitted curve in the direction sought with a large enough effect in the repeat runs; an effect the other way counts as inactive or inconclusive; also: % is scaled to controls: 0 for no effect and ±100 for the full control effect); conditions: ARE-bla HepG2 viability, CellTiter-Glo ATP luminescence, 16 h; max response: stronger effect = lower value
Summary of the method: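 ARE-bla HepG2 cells (2,000/well) rested 5 hrs at 37C/5% CO2, then exposed to compounds in DMSO for 16 hrs. Viability was read in the same wells as intracellular ATP by luminescence, 30 min at room temperature after reagent addition.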

Sequence of Retinoic acid receptor RXR-alpha (Homo sapiens) (P19793 whole entry, looked up): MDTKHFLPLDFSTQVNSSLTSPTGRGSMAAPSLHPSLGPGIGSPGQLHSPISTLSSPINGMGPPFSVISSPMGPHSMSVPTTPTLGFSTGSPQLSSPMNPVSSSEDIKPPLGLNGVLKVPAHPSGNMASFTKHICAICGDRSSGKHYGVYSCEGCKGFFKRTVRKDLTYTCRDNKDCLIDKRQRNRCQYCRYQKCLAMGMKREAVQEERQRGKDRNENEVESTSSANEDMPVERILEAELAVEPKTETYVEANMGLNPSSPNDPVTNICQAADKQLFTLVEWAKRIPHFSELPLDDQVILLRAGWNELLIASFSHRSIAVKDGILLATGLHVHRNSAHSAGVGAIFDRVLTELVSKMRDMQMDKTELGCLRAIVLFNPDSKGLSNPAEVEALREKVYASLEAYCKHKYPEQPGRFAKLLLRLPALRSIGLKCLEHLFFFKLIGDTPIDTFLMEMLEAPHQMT
Sequence of Peroxisome proliferator-activated receptor delta (Homo sapiens) (Q03181 whole entry, looked up): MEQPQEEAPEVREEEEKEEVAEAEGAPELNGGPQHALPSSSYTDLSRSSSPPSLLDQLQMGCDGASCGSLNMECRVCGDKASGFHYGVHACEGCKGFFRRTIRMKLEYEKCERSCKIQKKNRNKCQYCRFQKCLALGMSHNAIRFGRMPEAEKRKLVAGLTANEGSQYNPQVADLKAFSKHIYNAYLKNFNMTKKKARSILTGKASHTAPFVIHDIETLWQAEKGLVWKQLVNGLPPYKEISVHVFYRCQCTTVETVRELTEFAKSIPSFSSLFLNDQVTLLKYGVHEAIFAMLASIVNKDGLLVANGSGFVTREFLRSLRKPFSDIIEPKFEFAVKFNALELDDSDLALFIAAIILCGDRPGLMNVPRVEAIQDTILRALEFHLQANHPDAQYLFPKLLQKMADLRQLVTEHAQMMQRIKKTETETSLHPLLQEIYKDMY
Sequence of Vitamin D3 receptor (Homo sapiens) (P11473 whole entry, looked up): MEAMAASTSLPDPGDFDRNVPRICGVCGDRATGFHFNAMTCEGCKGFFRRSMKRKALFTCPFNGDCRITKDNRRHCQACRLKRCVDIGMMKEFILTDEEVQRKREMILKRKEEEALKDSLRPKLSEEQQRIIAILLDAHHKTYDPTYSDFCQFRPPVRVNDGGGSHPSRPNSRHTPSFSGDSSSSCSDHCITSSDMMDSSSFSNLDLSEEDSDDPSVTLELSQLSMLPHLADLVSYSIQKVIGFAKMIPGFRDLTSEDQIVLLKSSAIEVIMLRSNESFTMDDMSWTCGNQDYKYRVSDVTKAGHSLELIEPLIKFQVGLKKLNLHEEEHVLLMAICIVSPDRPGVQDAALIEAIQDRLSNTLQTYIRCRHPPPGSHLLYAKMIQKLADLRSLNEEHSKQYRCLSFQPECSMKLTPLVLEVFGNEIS
Sequence of Nuclear receptor subfamily 1 group I member 2 (Rattus norvegicus) (Q9R1A7 whole entry, looked up): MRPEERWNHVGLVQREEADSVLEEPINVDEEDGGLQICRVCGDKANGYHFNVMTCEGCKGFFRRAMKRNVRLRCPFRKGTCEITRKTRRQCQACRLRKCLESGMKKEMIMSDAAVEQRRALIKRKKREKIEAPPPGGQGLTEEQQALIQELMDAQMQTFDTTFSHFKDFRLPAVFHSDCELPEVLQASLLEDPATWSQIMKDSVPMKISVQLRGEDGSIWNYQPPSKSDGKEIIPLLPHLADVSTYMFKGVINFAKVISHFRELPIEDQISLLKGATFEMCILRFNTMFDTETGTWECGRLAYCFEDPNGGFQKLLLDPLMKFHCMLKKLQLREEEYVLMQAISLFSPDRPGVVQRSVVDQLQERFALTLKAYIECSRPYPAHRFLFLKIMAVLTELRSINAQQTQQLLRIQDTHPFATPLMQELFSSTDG
Sequence of Peroxisome proliferator-activated receptor alpha (Homo sapiens) (Q07869 whole entry, looked up): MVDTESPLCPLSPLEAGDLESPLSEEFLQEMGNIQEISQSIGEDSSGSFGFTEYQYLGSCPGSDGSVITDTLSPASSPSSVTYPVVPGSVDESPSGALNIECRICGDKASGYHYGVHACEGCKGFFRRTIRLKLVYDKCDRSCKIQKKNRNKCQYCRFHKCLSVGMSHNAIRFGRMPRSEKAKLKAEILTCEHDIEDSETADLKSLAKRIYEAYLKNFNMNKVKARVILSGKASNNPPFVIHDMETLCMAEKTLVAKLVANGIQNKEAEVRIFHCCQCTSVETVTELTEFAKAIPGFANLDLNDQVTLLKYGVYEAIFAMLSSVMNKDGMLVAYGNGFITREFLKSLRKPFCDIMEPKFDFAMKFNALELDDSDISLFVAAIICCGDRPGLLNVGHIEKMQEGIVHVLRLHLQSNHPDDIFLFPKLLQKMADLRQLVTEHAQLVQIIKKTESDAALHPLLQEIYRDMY
Sequence of Thyroid hormone receptor beta (Homo sapiens) (P10828 whole entry, looked up): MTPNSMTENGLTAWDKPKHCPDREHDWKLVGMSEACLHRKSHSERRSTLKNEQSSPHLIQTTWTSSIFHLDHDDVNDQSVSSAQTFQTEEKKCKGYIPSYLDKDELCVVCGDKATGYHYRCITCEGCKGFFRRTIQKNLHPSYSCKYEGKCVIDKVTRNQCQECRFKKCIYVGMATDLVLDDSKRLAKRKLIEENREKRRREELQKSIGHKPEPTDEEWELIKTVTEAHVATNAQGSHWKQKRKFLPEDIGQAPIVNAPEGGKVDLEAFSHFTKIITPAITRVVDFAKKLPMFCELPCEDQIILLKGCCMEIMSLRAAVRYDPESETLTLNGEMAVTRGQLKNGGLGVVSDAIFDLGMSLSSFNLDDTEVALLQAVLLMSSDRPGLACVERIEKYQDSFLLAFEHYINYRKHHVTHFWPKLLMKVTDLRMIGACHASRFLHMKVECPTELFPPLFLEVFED
Sequence of Glucocorticoid receptor (Homo sapiens) (P04150 whole entry, looked up): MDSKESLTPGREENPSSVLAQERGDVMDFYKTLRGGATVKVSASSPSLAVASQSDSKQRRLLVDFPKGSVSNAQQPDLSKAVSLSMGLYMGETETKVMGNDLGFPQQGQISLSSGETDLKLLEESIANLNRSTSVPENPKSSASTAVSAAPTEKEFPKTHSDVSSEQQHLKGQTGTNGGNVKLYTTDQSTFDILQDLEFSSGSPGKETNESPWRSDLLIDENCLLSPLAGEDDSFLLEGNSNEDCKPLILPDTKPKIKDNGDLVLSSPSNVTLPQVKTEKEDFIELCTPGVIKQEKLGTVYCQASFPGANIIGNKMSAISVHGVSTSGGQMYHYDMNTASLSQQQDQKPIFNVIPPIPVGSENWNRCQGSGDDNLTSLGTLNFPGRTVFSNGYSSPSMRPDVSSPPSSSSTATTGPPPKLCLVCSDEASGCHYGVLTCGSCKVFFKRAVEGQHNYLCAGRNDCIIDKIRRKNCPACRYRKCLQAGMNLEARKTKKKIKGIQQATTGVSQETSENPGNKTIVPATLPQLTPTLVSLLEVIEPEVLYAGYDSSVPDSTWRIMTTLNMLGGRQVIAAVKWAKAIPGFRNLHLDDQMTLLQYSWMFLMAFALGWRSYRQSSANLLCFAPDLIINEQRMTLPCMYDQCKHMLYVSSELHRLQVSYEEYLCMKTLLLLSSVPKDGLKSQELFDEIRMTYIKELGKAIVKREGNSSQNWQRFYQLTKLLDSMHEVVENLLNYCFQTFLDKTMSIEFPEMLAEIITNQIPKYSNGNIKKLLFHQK

Nc1cc(Cl)c(O)c(Cl)c1
active: Potency [8] 68.6 µM
inactive: Potency [1] | outcome [2] | Potency [3] | activation [4] -2.82% | activation [5] -1.35% | activation [6] 0.138% | max response [7] -5.8% | max response [9] -19.5% | Potency [10] | max response [11] 0.356% | outcome [12]

CC1=CC(=O)CC(C)(C)C1
inactive: Potency [1] | Potency [14] | Potency [15] | outcome [2] | Potency [17] | Potency [3] | max response [19] -18.4% | activation [4] 0.625% | activation [6] 0.188% | max response [7] 0.525% | Potency [8] | max response [20] -10.2% | max response [9] -2.87% | Potency [10] | max response [11] 1.52% | outcome [12]
-20.2%: max response [16]
-3.41%: max response [18]
13.3%: max response [13]

NC(=O)Cc1cccc2ccccc12
36.8%: max response [13]
-2.89%: max response [16]
inactive: Potency [1] | Potency [14] | Potency [17] | max response [19] -14.7% | activation [4] 1.36% | activation [6] 4.55% | max response [7] -0.179% | Potency [8] | max response [20] -4.7% | max response [9] -7.9% | Potency [10] | max response [11] -0.261% | outcome [12]
0.786%: max response [18]

COC(=O)CCSCCC(=O)OC
-8.85%: max response [18]
inactive: Potency [1] | Potency [14] | Potency [3] | activation [5] -0.163% | Potency [8] | max response [20] 1.34% | max response [9] -5.77% | Potency [10] | max response [11] 0.101% | outcome [12]
13.2%: max response [13]

CCOC(=O)[C@H](C)Oc1ccc(Oc2nc3ccc(Cl)cc3o2)cc1
inactive: Potency [14] | outcome [2] | activation [5] -0.102% | activation [6] 13.7% | max response [7] -1.02% | max response [20] 0.626% | max response [9] -6.11% | Potency [10] | max response [11] -0.698% | outcome [12]
24.7%: max response [13]

CC(C)(N=C=O)c1cccc(C(C)(C)N=C=O)c1
-4.03%: max response [18]
8.92%: max response [16]
9.94%: max response [13]
inactive: Potency [1] | Potency [14] | Potency [15] | outcome [2] | Potency [17] | Potency [3] | activation [5] -0.946% | activation [6] 0.551% | max response [7] -1.39% | Potency [8] | max response [9] -12% | Potency [10] | max response [11] 4.49%

CCCCCCCCCCCCCCCO
-3.46%: max response [18]
-44.9%: max response [13]
-7.63%: max response [16]
inactive: Potency [14] | Potency [15] | outcome [2] | Potency [17] | Potency [3] | max response [19] -24% | activation [4] -0.317% | activation [5] -1.59% | activation [6] 2.17% | max response [7] 0.401% | Potency [8] | max response [9] -19.2% | Potency [10] | max response [11] 3.48% | outcome [12]

Oc1ccc(C(c2ccc(O)cc2)C(Cl)(Cl)Cl)cc1
inactive: Potency [1] | Potency [15] | outcome [2] | Potency [3] | activation [4] -3.4% | activation [6] 10% | max response [7] -1.42% | Potency [8] | max response [20] -3.02% | max response [9] -13.2% | Potency [10] | max response [11] 2.83%

CC(=O)c1c(C)c([N+](=O)[O-])c(C(C)(C)C)c([N+](=O)[O-])c1C
-17.8%: max response [16]
inactive: Potency [1] | Potency [14] | Potency [15] | outcome [2] | Potency [3] | max response [19] -4.43% | activation [4] 6.99% | activation [5] -2.72% | activation [6] 0.439% | max response [7] 8.73% | Potency [8] | max response [20] -1.24% | max response [9] -8.24% | Potency [10]
-24%: max response [18]
-16.8%: max response [13]
active: Potency [17] 28.2 µM

CCOc1ccc(NC(=O)OC(C)C)cc1OCC
inactive: Potency [1] | Potency [14] | Potency [15] | outcome [2] | Potency [3] | max response [19] -21.6% | activation [4] -0.775% | activation [5] -0.916% | activation [6] 2.6% | Potency [8] | max response [9] -5.68% | Potency [10] | max response [11] 10.3%
-3.73%: max response [18]
-29.8%: max response [13]

CCCCCCC(O)CCCCCCCCCCC(=O)O (centres undefined)
active: Potency [7] 31.6 µM
31.3%: max response [13]
inactive: Potency [14] | Potency [15] | Potency [17] | Potency [3] | activation [6] -0.827% | Potency [8] | max response [20] -0.036% | max response [9] -10.3% | Potency [10] | max response [11] 0.495% | outcome [12]
-2.57%: max response [16]

O=C(O)CCCCCCC(=O)O
5.03%: max response [16]
inactive: Potency [1] | Potency [15] | outcome [2] | Potency [17] | Potency [3] | max response [19] 2.98% | activation [4] -5.91% | activation [6] -0.962% | max response [7] -2.36% | Potency [8] | max response [20] -7.95% | max response [9] -8.35% | Potency [10] | max response [11] -0.548% | outcome [12]
-8.49%: max response [18]

CCOC(=O)NCCOc1ccc(Oc2ccccc2)cc1
-16.1%: max response [13]
inactive: Potency [14] | Potency [15] | Potency [3] | activation [5] 2.75% | activation [6] 5.93% | max response [7] -0.313% | max response [20] -19.4% | Potency [10]

From PubChem BioAssay (NCATS)
